KCNQ2 enhance: enhances the rat KCNQ2 potassium channel; O88943; CHO-K1 KCNQ2, FluxOR thallium flux fluorescence; stronger effect = higher value; B-score at 10 µM; 310,000 compounds, 0.54% hits;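 active = fluorescence ratio B-score at least 3 SD of library B-scores, with initial fluorescence B-score within 3 of them, cut at about 5.3 in these data; same plate scores as AID 2156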;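 also: B-score of peak minus minimum over baseline fluorescence ratio after K+ and Tl+ stimulus; positive B-score means potentiation of KCNQ2 with more thallium influx and brighter signal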
Target sequence (O88943 whole entry, looked up): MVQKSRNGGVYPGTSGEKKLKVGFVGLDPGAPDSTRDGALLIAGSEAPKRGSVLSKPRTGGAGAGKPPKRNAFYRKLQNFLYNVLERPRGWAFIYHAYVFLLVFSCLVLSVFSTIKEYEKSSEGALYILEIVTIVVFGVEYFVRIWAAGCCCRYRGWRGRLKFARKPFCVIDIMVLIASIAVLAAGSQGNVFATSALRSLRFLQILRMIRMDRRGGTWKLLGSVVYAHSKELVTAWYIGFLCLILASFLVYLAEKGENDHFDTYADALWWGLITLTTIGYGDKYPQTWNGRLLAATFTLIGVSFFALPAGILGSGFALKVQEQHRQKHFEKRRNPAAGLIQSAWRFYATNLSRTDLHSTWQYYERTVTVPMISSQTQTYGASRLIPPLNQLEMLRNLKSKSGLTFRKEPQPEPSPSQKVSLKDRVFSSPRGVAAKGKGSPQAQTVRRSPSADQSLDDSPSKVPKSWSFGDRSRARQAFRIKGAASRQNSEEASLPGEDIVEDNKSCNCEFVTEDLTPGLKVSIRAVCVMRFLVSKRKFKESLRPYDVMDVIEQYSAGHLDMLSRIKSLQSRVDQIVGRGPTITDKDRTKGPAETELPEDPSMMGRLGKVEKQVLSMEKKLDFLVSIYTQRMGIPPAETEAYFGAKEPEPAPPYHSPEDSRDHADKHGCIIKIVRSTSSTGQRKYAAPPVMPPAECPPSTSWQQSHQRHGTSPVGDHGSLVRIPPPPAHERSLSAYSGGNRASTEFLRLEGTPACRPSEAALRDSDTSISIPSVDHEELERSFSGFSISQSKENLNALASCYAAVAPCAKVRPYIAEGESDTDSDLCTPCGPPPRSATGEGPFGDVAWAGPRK
KCNQ2 block: inhibitors of rat KCNQ2 potassium channel | CHO-K1 KCNQ2, FluxOR thallium flux, 20 min; stronger effect = lower value | AID 2156 | 310,000 compounds, 1.1% hits | B-score at 10 µM | O88943;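 active = fluorescence ratio B-score at most minus 3 library SDs, with starting brightness B-score within 2 library SDs, cut at about -5.5 in these data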
A number is an active result; 0 = inactive; - = not tested or not shown. Sampled rows, rich in hits. Any-hit rate of the full collection: about 1.6%.

SMILES	KCNQ2 enhance	KCNQ2 block
COc1cc(N/N=C(\C)c2ccc(N)cc2)nc(-c2ccccc2)n1	0	-6.8
C=CCN1C(=O)C(Cc2ccc(OCC)cc2)S/C1=N\N=C\c1cccs1 (stereo not drawn)	0	-5.6
O=c1c2ccccc2nc(COc2ccccc2)n1/N=C/c1ccc(O)c(O)c1	-	0
COc1ccccc1CN(C)C(=O)c1sccc1-c1ccccc1	0	-6.5
COc1cc2c(cc1OC)CN(C(=O)CN1CCN(S(=O)(=O)c3ccc(C)c(C)c3)CC1)CC2	-	0
CCc1cccc(C)c1NC(=O)c1cccc(N(C)C)c1	0	-6.9
Cc1ccc(S(=O)(=O)N2CCN(C(=O)Cn3nc(C(=O)O)c4ccccc4c3=O)CC2)cc1	-	0
Fc1ccc(-c2nc3ccccc3[nH]2)cc1	0	0
CC(C)OC(=O)CC1C(=O)NCCN1C(=S)NC(=O)c1cccs1 (stereo not drawn)	0	0
CC(O)Cn1c(N2CCCC2)nc2c1c(=O)n(C)c(=O)n2C (stereo not drawn)	-	0
Cc1ccc(CS(=O)(=O)c2ncc(Cl)c(C(=O)Nc3ccc(OC(F)F)cc3)n2)cc1	0	0
Cc1cc(C)c(NC(=O)CCCC(=O)O)c(Cl)c1	-	0
CC(C)(C)N(Cc1ccccc1)C(=O)CCc1ccccc1	0	-6.6
O=C(Cc1coc2ccc3ccccc3c12)NCc1ccccc1	0	0
CCCn1c(=N)n(CC(O)COc2ccc(C)cc2)c2ccccc21 (stereo not drawn)	0	0
c1cc2ccc3ccc(CN4CCOCC4)c4ccc(c1)c2c34	0	0
O=C(NC1CCCCC1)C1CC=CCC1C(=O)OCC(Cl)=C(Cl)Cl (stereo not drawn)	0	-5.5
CC(NC(=O)C1CCCC1)c1ccc2c(c1)OCCO2 (stereo not drawn)	0	0
NC(=O)c1ccc(NC(=O)COC(=O)C2(c3ccccc3F)CCCC2)cc1	0	0
CCOC(=O)N1c2ccccc2Sc2ccccc21	-	0
COc1ccc(OC)c(CNn2c(-c3cccc(C)c3)nc3ccccc3c2=O)c1	0	-5.69
O=C(CCN1CCN(C(=O)c2ccccc2)CC1)c1ccc(Br)cc1	0	-9
CCN(CC(=O)NCc1cccs1)C(=O)c1ccc(-c2cccc(C(F)(F)F)c2)o1	0	-7.6
CC(=O)Nc1ccc(NCN2C(=O)C3C4CCC(C4)C3C2=O)cc1 (stereo not drawn)	0	0
Cc1ccc(SCC(=O)Nc2cc([N+](=O)[O-])ccc2O)cc1	0	0
SMILES	KCNQ2 enhance	KCNQ2 block
CC1(CCc2ccccc2)NC(=S)N(c2ccc(Cl)cc2)N1 (stereo not drawn)	-	0
Cc1cc(C)cc(N(CCC#N)C(=O)CSC2=Nc3ccccc3C3CC=NN23)c1 (stereo not drawn)	0	-6.1
CC(C)C[C@H]1CN=C(Nc2ccccc2)N1CCCC1CCCC1	-	0
CCC(=O)c1ccc(OCC(O)CNC(C)c2ccccc2)cc1 (stereo not drawn)	0	0
COc1ccc(-c2csc(NC(=O)c3ccccc3Br)c2C(=O)O)cc1	0	0
CCOC(=O)[C@@H]1[C@H]2COc3ccccc3[C@H]2N2C(=O)N(c3ccc(C(F)(F)F)cc3)C(=O)[C@]12C	-	0
COc1cc(OC)cc(C(=O)NNC(=O)CN2C(=O)NC(C)(c3ccc(C)cc3)C2=O)c1 (stereo not drawn)	0	0
COc1ccc(C(=O)NC(=S)Nc2ccc(CN3CCOCC3)cc2)cc1OC	-	0
Cc1ccc(NC(=O)CN(Cc2ccco2)Cc2ccccc2O)cc1C	0	-5.8
O=C(c1cc([N+](=O)[O-])ccc1Cl)N1CCN(c2ccc(F)cc2)CC1	0	0
O=C(NCC(c1ccc(F)cc1)N1CCOCC1)c1ccc(C(=O)c2ccccc2)cc1 (stereo not drawn)	0	0
CCCn1c(=O)c(C(=O)NCc2ccncc2)c(O)c2ccccc21	0	0
COC(=O)/C(=C(O)\C=C\c1ccccc1[N+](=O)[O-])c1nc2ccccc2[nH]1	0	0
CN(Cc1ccccc1)C(=O)c1cc2ccccc2o1	-	0
O=C1c2ccccc2C(Nc2ccc(Cl)cn2)N1c1ccccn1 (stereo not drawn)	0	-6.6
CSc1ccc(C(=O)NCC(c2ccco2)N(C)C)cc1[N+](=O)[O-] (stereo not drawn)	0	0
CCC1CCCCN1C(=O)COc1c(Br)cc(Br)c2cccnc12 (stereo not drawn)	0	-7.8
CCN(CC(=O)Nc1ccccc1C(F)(F)F)C(=O)c1oc2c(Cl)cccc2c1C	0	-6.8
CC(=O)C(Sc1ncnc2sc3c(c12)CCCC3)C(C)=O	-	0
COc1ccc(S(=O)(=O)N2CCC(C(=O)NCCc3c[nH]c4ccccc34)CC2)cc1	0	0
CCOC(=O)c1cnc(-n2nc(C)cc2C)nc1NC	0	0
Cc1ccc(NC(=O)c2cc(-c3ccccc3)nn2-c2ccccc2)cc1	0	-5.7
CC(C)NC(=O)CC(c1ccccc1)c1cc(Br)ccc1O (stereo not drawn)	0	0
CN(C(=O)COC(=O)c1ccccc1SCC(=O)N1CCCC1)C1CCS(=O)(=O)C1 (stereo not drawn)	0	0
CN(C)c1ccc(/C=C(\C#N)C(=O)c2ccccc2)cc1	0	0
SMILES	KCNQ2 enhance	KCNQ2 block
CC1CCC(C(C)C)C(OC(=O)COC(=O)c2cc(O)ccc2N)C1 (stereo not drawn)	0	0
COc1ccccc1N1CCN(/N=C\c2sccc2C)CC1	0	-6.2
C/C(=N\NC(=O)c1nc2ccccn2c1C)c1cc2ccccc2o1	0	0
Cc1cc(C)cc(NCc2cc3c(cc2[N+](=O)[O-])OCO3)c1	0	-6.2
Cc1ccc(OCCNC(=O)c2ccc3ccccc3n2)cc1	-	0
Cc1occc1C(=O)N1CCN(C(c2ccccc2)c2ccccc2)CC1	0	-6.4
COc1ccccc1C(=O)NC(=Nc1nc2ccccc2o1)NC(=O)c1ccccc1OC	0	-14
O=C(/C=C/c1c(F)cccc1Cl)NCc1ccc2c(c1)OCO2	0	0
O=C(NC1CC1)c1cc2cc3ccccc3nc2s1	-	0
CCN(CC)S(=O)(=O)c1ccc(N2CCCCC2)c(NC(=O)/C=C/c2cc(OC)c(OC)c(OC)c2)c1	0	-6.4
O=C(O)c1ccccc1C(=O)Nc1ccccc1	0	0
c1cc2c3c(cccc3c1)C(N1CCOCC1)=N2	-	0
O=c1c2ccccc2[nH]c(=S)n1CCC1=CCCCC1	8.4	0
O=c1c2ccccc2nc(-c2ccco2)n1Cc1ccccc1	-	0
Cc1ccc(C(=O)N/N=C(/CC(=O)c2cccs2)C(F)(F)F)cc1	13	0
CN(C)C(CNC(=O)c1ccc(C(=O)c2ccccc2)cc1)c1ccccc1 (stereo not drawn)	-	0
COc1ccccc1-c1cc(C(=O)N2CCN(c3ccccc3)CC2)no1	-	0
O=C(O)c1ccc(COc2c(F)c(F)cc(F)c2F)cc1	0	-9.04
CC(=O)NC1=C(NC2CCS(=O)(=O)C2)C(=O)c2ccccc2C1=O (stereo not drawn)	6.1	0
COc1ccc(Cl)c(NC(=O)C/C(C)=N/NC(=O)CCc2ccccc2)c1	0	0
CC1CCN(Cc2c(C(=O)N3CCc4ccccc4C3)nc3ccc(Cl)cn23)CC1	0	-5.8
O=C(Nc1ccccc1Cl)c1cc2ccccc2o/c1=N\O	0	-5.56
O=C(CN1CCCCCC1)Nc1ccccc1[N+](=O)[O-]	-	0
Cc1cnc(NC(=O)c2cccs2)s1	0	0
CCc1ccccc1NC(=O)c1cc([N+](=O)[O-])ccc1N1CCOCC1	0	0
O=C(Nc1ccc(NC(=O)c2cccs2)c(Cl)c1)c1cccs1	0	0
CC1=C(C(=O)OC2CCCC2)C(c2ccc(C)o2)C2=C(CC(c3cccs3)CC2=O)N1 (stereo not drawn)	0	-5.7
